This is an account of results in PubChem BioAssay.

Records with an inconclusive call do not appear. Activity calls are given as the source filed them.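 The calls were made as follows, unless noted: active = GFP signal, as percent of the solvent control, above the screen mean plus 3 SD, about 149; inconclusive = no reading because the compound's own fluorescence upset strain identification; inactive = the rest.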

In general, inhibition refers to the drop in the measured response relative to a control, in per cent.

Assay [1] is described as follows: yeast TOR pathway RPL19A-GFP modulators, primary screen, cell-based, S. cerevisiae, multiplex flow cytometry (AID 1862; in the data active = percent of DMSO control GFP below about 86%;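 also: lower values mimic rapamycin by blocking the RPL19A rise seen in DMSO cells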). To be noted: S. cerevisiae RPL19A-GFP strain, flow cytometry fluorescence, 3 h; at 10 µM; stronger effect = lower value. For orientation: Flow cytometry measures light scatter and fluorescence of single cells or particles in a stream.
Assay [2] in a line: modulators of MEP2-GFP levels in yeast, primary screen, S. cerevisiae, multiplex flow cytometry (AID 1867;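 active = GFP response, as percent of the DMSO control, above the screen-wide mean plus 3 SD, about 139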;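 also: median GFP channel fluorescence of barcode-gated MEP2-GFP cells measured by flow cytometry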). The conditions noted are these: S. cerevisiae MEP2-GFP strain, 3 h, at 10 µM, stronger effect = higher value, 100% means same as DMSO wells.
The nature of assay [3]: modulators of CIT2-GFP expression in yeast, primary screen, S. cerevisiae, GFP fusion, multiplex flow cytometry (AID 1870;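 active = percent response above a set limit, the screen-wide mean plus 3 SD, cut at about 130% in these data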;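 also: barcoded CIT2-GFP strain pooled with four other GFP strains with rapamycin as positive control; median GFP fluorescence per well over plate mean of DMSO wells so 100% = DMSO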). The conditions noted are these: 3 h, at 10 µM, stronger effect = higher value.
Assay [4] in a line: modulators of LAP4-GFP expression in yeast, primary screen, S. cerevisiae, multiplex flow cytometry (AID 1873). The conditions noted are these: 3 h, at 10 µM, stronger effect = higher value.
A short description of assay [5]: modulators of AGP1-GFP expression in yeast TOR pathway, primary screen, cell-based, multiplex flow cytometry, S. cerevisiae (AID 1887;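 active = GFP signal above the screen-wide mean plus 3 SD, that is over about 124.5% of the solvent control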;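 also: AGP1-GFP fusion strain of S. cerevisiae within a five-strain barcoded multiplex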). To be noted: 3 h, at 10 µM, stronger effect = higher value.
Assay [6] in a line: inhibitors of CD8+ T cell-vesicle binding, pilot screen, LFA-1/ICAM-1 modulator project, MLPCN validation set, flow cytometry (AID 2523;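 active = response below a set limit, under 55% cells CD8-positive and vesicle-bound, and CD8 cells' 90th-percentile brightness under 279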;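 as to vesicle binding response: mean PE anti-B7-1 fluorescence of CD8+ cells relative to row control; 100% = QL9-loaded vesicles with DMSO vehicle in the same plate row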). The conditions noted are these: 2C mouse CD8+ T cells, at 7 µM, stronger effect = lower value; double positive events: measured here: CD8+/vesicle+ event percentage.
The target in assay [7] is Integrin beta-1 (Homo sapiens) + Integrin alpha-4 (Homo sapiens) (UniProt P13612+P05556). Briefly: inhibition of HUTS-21 binding to VLA-4, pilot screen, VLA-4 allosteric modulator project, U937 cells, HUTS-21 mAb, flow cytometry, validation set (AID 2674;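 active = inhibition above 50%, about 3 SD of the validation set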;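 also: antibody binding induced by the VLA-4 ligand LDV present at three times its Kd; 0% = LDV ligand with antibody and no compound and 100% = antibody without LDV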). To be noted: HUTS-21 LIBS mAb binding, at 6.7 µM, stronger effect = higher value, binding induced by LDV ligand.
Chain of Integrin beta-1 (Homo sapiens) + Integrin alpha-4 (Homo sapiens) (P05556 whole entry, looked up): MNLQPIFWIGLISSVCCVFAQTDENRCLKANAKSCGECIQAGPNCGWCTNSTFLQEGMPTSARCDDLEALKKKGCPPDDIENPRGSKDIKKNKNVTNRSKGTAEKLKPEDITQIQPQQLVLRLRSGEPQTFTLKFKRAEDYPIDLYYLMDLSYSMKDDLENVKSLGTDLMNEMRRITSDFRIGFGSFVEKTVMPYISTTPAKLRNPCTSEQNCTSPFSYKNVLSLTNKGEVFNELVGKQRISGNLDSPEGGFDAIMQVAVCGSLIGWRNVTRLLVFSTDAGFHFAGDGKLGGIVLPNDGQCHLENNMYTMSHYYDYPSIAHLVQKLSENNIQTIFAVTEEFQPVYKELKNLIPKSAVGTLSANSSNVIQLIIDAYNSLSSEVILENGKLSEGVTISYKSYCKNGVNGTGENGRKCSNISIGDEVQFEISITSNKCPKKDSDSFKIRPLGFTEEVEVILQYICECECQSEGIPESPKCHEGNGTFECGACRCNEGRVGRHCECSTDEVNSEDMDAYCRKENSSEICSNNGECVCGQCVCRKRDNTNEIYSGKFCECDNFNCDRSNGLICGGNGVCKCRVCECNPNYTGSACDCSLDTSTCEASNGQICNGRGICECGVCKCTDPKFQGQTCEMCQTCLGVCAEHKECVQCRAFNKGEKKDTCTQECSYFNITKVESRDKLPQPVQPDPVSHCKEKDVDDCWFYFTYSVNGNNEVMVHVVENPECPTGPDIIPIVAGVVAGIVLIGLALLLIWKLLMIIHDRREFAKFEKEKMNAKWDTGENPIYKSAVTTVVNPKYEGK
Chain of Integrin beta-1 (Homo sapiens) + Integrin alpha-4 (Homo sapiens) (P13612 whole entry, looked up): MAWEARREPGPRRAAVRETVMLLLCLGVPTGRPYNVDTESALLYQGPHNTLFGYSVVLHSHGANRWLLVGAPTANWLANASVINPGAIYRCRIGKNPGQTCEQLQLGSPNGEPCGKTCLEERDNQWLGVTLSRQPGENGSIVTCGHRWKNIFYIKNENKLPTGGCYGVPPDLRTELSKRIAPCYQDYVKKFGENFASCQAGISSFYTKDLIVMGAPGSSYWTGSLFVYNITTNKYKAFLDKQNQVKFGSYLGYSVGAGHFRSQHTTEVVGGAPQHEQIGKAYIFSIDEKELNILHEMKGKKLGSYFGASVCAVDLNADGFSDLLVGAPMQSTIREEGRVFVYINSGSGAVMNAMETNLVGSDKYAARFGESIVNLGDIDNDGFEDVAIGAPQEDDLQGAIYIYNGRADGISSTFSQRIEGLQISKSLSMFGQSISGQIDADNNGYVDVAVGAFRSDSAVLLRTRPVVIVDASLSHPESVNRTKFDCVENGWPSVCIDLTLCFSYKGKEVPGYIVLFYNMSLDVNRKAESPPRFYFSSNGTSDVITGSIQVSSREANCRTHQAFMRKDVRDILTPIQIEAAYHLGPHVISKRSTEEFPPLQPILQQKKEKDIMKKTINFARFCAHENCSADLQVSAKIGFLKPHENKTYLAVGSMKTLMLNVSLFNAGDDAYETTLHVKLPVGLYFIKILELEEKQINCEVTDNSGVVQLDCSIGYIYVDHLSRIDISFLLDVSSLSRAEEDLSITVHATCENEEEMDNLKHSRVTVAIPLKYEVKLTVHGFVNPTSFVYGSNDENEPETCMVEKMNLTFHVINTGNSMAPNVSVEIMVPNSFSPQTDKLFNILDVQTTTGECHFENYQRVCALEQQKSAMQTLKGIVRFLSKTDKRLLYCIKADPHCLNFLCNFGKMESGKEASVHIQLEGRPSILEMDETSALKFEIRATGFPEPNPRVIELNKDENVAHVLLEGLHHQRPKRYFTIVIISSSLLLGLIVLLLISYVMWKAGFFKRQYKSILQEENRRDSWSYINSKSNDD
Assay [8] is described as follows: superoxide lowering in aged yeast cells, pilot screen, validation compound set (AID 2706;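 active = superoxide response below 65% of plate, a cut near 3 SD across the whole screen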;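 also: yeast exposed to compound for one week at 30 degrees C before staining; 100% = mean of all compound wells on the same plate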). To be noted: S. cerevisiae aging, superoxide DHE fluorescence; at 10 µM, stronger effect = lower value.
The target in assay [9] is Beta-adrenergic receptor kinase 1 (Homo sapiens) (UniProt P25098). Nature of the assay: GRK2 binders displacing RNA aptamer, biochemical, validation, human GRK2, bead flow cytometry (AID 488806;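 active = aptamer binding inhibition above 30%, about 3 SD of noise from non-fluorescent compounds; inactive = inhibition at or below 30%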). To be noted: bead-bound GRK2, FAM-aptamer displacement, at 10 µM, stronger effect = higher value.
Chain of Beta-adrenergic receptor kinase 1 (Homo sapiens) (P25098 whole entry, looked up): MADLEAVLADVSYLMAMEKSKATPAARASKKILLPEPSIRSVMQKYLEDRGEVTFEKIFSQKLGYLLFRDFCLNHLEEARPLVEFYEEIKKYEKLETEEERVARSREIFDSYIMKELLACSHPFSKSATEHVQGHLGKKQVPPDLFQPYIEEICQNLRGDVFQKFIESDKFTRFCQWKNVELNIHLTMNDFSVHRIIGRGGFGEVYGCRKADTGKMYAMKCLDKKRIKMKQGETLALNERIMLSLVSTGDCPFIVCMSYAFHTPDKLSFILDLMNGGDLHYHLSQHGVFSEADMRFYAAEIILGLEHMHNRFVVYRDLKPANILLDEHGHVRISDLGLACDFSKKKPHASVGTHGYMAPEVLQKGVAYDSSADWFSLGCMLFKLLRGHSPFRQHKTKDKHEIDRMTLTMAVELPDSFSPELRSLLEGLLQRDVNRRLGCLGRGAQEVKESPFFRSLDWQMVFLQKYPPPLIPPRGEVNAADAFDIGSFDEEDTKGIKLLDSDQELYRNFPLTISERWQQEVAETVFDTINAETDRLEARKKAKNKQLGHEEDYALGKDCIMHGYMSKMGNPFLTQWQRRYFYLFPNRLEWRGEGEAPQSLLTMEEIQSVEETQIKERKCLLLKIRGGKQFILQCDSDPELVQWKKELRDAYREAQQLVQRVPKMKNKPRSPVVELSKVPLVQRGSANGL
For assay [10], the target named is Beta-2 adrenergic receptor (Homo sapiens) (UniProt P07550). Nature of the assay: beta2AR agonists driving receptor internalization, pilot screen, cell-based, FAP fluorogen, flow cytometry, validation set (AID 504459;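 active = percent response above 42, roughly 3 SD of non-fluorescent test compounds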;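 also: agonist-driven loss of surface beta2AR via internalization measured by FAP dye flow cytometry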). The conditions noted are these: Am2.2-beta2AR cells, FAP surface receptor flow cytometry; at 10 µM; stronger effect = higher value.
Chain of Beta-2 adrenergic receptor (Homo sapiens) (P07550 whole entry, looked up): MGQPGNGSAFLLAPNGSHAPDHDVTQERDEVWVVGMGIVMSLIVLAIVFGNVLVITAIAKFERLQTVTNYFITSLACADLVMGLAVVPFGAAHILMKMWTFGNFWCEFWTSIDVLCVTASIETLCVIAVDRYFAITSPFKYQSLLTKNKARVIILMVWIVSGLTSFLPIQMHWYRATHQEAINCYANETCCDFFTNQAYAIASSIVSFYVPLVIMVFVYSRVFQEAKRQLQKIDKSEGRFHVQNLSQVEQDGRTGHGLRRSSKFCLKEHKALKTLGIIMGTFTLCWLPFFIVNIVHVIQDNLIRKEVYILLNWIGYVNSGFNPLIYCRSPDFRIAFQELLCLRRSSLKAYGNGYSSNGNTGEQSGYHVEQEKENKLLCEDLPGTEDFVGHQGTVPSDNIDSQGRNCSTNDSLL
For assay [11], the target named is AP-2 complex subunit beta (Homo sapiens) (UniProt P63010). Briefly: inhibitors of arrestin peptide binding to AP2, pilot screen, biochemical, validation set, GST-AP2 beads, flow cytometry (AID 504541;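 active = inhibition above 54%, about 3 SD of non-fluorescent compounds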;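 also: AP2 carries R879A mutation and is captured from E. coli lysate; bead-bound FITC arrestin peptide fluorescence measuring arrestin peptide binding to AP2; 0% = DMSO wells and 100% = excess unlabeled arrestin peptide control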). The conditions noted are these: FITC arrestin peptide, at 10 µM, stronger effect = higher value, AP2 beta2 appendage fragment, R879A mutant.
Chain of AP-2 complex subunit beta (Homo sapiens) (P63010 whole entry, looked up, the tested form may be a part, one chain of several): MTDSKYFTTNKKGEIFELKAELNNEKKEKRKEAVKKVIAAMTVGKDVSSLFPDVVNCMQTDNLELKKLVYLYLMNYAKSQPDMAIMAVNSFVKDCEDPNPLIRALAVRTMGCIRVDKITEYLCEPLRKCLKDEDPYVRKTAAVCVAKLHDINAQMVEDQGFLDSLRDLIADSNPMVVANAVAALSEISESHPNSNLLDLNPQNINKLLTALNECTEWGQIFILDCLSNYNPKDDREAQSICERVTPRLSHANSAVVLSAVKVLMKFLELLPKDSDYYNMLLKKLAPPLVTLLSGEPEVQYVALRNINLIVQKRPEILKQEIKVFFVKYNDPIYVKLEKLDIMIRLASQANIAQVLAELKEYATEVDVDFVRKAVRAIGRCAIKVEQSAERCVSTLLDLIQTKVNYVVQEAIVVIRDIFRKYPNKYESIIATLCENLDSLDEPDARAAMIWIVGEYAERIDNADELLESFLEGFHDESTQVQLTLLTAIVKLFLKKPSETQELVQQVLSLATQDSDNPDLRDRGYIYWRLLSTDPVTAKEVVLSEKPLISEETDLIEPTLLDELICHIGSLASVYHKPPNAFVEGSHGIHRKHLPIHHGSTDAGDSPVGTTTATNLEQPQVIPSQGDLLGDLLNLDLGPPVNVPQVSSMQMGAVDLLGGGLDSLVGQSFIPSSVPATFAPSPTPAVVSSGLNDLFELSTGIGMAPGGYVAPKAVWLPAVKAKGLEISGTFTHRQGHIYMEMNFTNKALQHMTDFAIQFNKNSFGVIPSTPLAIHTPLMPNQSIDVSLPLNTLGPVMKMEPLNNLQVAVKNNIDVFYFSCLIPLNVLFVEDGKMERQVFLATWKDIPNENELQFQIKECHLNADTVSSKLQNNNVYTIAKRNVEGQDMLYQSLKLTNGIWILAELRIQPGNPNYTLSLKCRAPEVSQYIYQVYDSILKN
The nature of assay [12]: yeast V-ATPase proton transport modulators, S. cerevisiae, pHLuorin, HTS validation (AID 504600; in the data active = response above about 15%;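 also: plate controls were DMSO for no effect and reference compound for full effect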). The conditions noted are these: S. cerevisiae pHLuorin cytosolic pH, at 10 µM, stronger effect = higher value.
The test system of assay [13] is anti-desmoglein-3 scFv antibody binding to human DSG3. Briefly: inhibitors of anti-DSG3 scFv binding to DSG3, pilot screen, biochemical, validation compound set, bead-based, flow cytometry (AID 588368;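 active = binding below the plate cutoff, the plate median minus 3 SD, with a reading above zero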;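 also: signal is the median channel fluorescence of bead-bound GFP antibody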). The conditions noted are these: Protein G beads, DSG3-Fc, scFv-GFP binding, at 10 µM, stronger effect = lower value.
For assay [14], the target named is ATP-binding cassette sub-family B member 6 (Homo sapiens) (UniProt Q9NP58). Nature of the assay: ABCB6 transporter inhibitors, pilot screen, K562-ABCB6 cells, flow cytometry, validation set (AID 588550;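 active = inhibition above the screen-wide mean plus 3 SD, about 51%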;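 also: 0% = DMSO wells and 100% = benzethonium chloride 70 µM positive control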). To be noted: K562-ABCB6 porphyrin accumulation, 1 h, at 10 µM, stronger effect = higher value.
Chain of ATP-binding cassette sub-family B member 6 (Homo sapiens) (Q9NP58 whole entry, looked up): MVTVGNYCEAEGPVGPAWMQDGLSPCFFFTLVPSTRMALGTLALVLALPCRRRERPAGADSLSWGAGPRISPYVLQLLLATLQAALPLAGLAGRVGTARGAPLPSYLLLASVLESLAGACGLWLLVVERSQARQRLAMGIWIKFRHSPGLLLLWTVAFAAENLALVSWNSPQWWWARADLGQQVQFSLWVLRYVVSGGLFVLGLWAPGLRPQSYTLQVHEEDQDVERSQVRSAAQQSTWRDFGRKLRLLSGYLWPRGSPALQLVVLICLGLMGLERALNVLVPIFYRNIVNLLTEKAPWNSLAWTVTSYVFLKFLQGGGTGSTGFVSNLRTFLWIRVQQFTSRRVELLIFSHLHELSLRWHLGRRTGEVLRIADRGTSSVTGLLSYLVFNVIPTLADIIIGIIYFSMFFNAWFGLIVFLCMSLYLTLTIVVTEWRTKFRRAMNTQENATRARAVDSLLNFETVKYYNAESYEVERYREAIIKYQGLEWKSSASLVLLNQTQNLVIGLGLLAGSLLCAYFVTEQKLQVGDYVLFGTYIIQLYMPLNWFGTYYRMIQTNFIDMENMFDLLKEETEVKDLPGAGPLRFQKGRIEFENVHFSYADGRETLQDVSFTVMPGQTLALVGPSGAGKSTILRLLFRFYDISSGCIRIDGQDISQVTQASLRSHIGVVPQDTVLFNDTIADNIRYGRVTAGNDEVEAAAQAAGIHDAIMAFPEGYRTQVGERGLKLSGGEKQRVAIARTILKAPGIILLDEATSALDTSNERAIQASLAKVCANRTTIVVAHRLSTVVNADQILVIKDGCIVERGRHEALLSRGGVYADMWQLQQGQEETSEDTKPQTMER
Assay [15] is described as follows: promoters of myeloid differentiation in arrested cells, primary screen, cell-based, GFP/MAC1 double positive, flow cytometry, validation set (AID 588685;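 active = differentiation response of at least 50%, scaled between solvent and reference control, from cells with both markers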;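 also: compound exposure lasts four days before antibody staining and flow analysis; 0% = DMSO wells and 100% = 5 µM fulvestrant positive control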). To be noted: ER-HoxA9 marrow cells, stronger effect = higher value, normalized: vehicle 0, fulvestrant 100.
Assay [16] in a line: inhibitors of fungal efflux pumps CDR1, CDR2, MDR1, pilot screen, validation compound set, multiplex, phenotypic (AID 588506;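 active = efflux inhibition above 0.42, the validation set average plus 4 SD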;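 also: Nile Red retained in cells so higher fluorescence means more efflux inhibition; 0 = negative control wells and 1 = enniatin B 25 µM full block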). The conditions noted are these: S. cerevisiae pump-expressing triplex, Nile Red efflux flow cytometry; at 10 µM; stronger effect = higher value; the pumps come from Candida albicans.

As for `CC(C)NC(=O)c1ccc(C(C)C)cc1`, the percent of DMSO control GFP in assay [1] was 98.4% (inactive). The GFP response vs DMSO in assay [2] is 102% (inactive); in assay [4], 118% (inactive). Also, the percent response of DMSO control in assay [3] is 108% (inactive). Also, in assay [5], the GFP response, % of DMSO is 101% (inactive). In addition, in assay [6], the double positive events worked out at 63.6%. In addition, the vesicle binding response in [6] was 255% (inactive). Besides, the figures for the inhibition in assay [7], in assay [11] and in assay [14] were -11.3% (inactive), -5.8% (inactive) and 13% (inactive), respectively. For the same molecule, the superoxide response (% of plate) in assay [8] is 109% (inactive). Besides, the aptamer binding inhibition in [9] is -2% (inactive). For the same molecule, the response in assay [10] was 0.9% (inactive); in assay [12], -1.44% (inactive). Besides, the binding (% of control) in assay [13] was 102% (inactive). Moreover, the differentiation response in assay [15] is 2.4% (inactive).
Regarding `CCC(C)NCCOCCOc1ccc(Cl)c2ccccc12` (stereo not given), in assay [1], the percent of DMSO control GFP is 96.6% (inactive). In addition, the GFP response vs DMSO was 123% (inactive) in assay [2] and 99% (inactive) in assay [4]. Further, in assay [3], the percent response of DMSO control is 107% (inactive). The GFP response, % of DMSO in [5] is 96.1% (inactive). This molecule also displayed a double positive events in [6] of 56.7%. For the same molecule, in assay [6], the vesicle binding response is 204% (inactive). Besides, the inhibition in assay [7] is 26.8% (inactive); in assay [14], 6% (inactive). Further, the superoxide response (% of plate) in assay [8] is 83.4% (inactive). In addition, the aptamer binding inhibition in assay [9] is -5% (inactive). Further, the results for the response in [10] and in assay [12] were 34.5% (inactive) and -0.59% (inactive), respectively. Moreover, in [13], the binding (% of control) is 108% (inactive). In addition, in [16], the efflux inhibition (fraction of control) was 0.09 (inactive). Moreover, in assay [15], the differentiation response is 24.6% (inactive).
Consider `COc1ccc2c(c1)CC[C@@H]1[C@@H]2CC[C@]2(C)C(=O)CC[C@@H]12`, for which the percent of DMSO control GFP in assay [1] is 102% (inactive). Also, the GFP response vs DMSO in assay [2] was 102% (inactive); in assay [4], 133% (inactive). The percent response of DMSO control in [3] was 98.6% (inactive). The GFP response, % of DMSO in assay [5] is 104% (inactive). In assay [6], this molecule came in with a double positive events of 58.2%. Moreover, the vesicle binding response in [6] is 122% (inactive). Moreover, the inhibition in [7] is -7.79% (inactive); in assay [11] it was -2.71% (inactive); in [14], 3% (inactive). In addition, in assay [8], the superoxide response (% of plate) was 98.6% (inactive). For the same molecule, the aptamer binding inhibition in assay [9] is -1% (inactive). Moreover, the response is -15.3% (inactive) in assay [10] and 109% (active) in assay [12]. For the same molecule, the binding (% of control) in [13] is 102% (inactive). The differentiation response in assay [15] is -0.18% (inactive).
Consider `COc1ccc(C(=O)/C=C/c2ccc(OC(=O)c3cc(OC)c(OC)c(OC)c3)cc2)cc1`, for which the percent of DMSO control GFP in assay [1] is 100% (inactive). For the same molecule, the GFP response vs DMSO in assay [2] is 102% (inactive); in assay [4], 114% (inactive). For the same molecule, in assay [3], the percent response of DMSO control is 87.3% (inactive). Besides, in assay [5], the GFP response, % of DMSO was 105% (inactive). Also, the double positive events in assay [6] came to 60.7%. Besides, the vesicle binding response in [6] was 179% (inactive). Besides, the values for the inhibition in [7] and in assay [14] were -7.93% (inactive) and 0% (inactive), respectively. Besides, in assay [8], the superoxide response (% of plate) is 96.7% (inactive). Moreover, in assay [9], the aptamer binding inhibition was -2% (inactive). The response in assay [10] is -6.42% (inactive); in assay [12], -3.29% (inactive). The binding (% of control) in assay [13] is 97.4% (inactive). In addition, the efflux inhibition (fraction of control) in [16] was 0.42 (inactive). In assay [15], the differentiation response is 20.6% (inactive).
Take `CC1COc2c(N3CCN(C)CC3)c(F)cc3c(=O)c(C(=O)O)cn1c23` (stereo not given): the percent of DMSO control GFP in [1] is 92.2% (inactive). Also, the GFP response vs DMSO in [2] is 120% (inactive); in assay [4], 77.6% (inactive). Also, the percent response of DMSO control in assay [3] is 103% (inactive). Also, the GFP response, % of DMSO in assay [5] was 90.8% (inactive). The molecule further registered a double positive events in assay [6] of 64.3%. Further, in assay [6], the vesicle binding response is 109% (inactive). Further, the inhibition is 11.3% (inactive) in assay [7], 2.93% (inactive) in assay [11] and 7% (inactive) in assay [14]. Also, the superoxide response (% of plate) in [8] was 112% (inactive). In addition, the aptamer binding inhibition in [9] is 2% (inactive). Moreover, the response in assay [10] was -5.81% (inactive); in assay [12], -5.31% (inactive). Further, the binding (% of control) in [13] was 95.4% (inactive). Besides, the differentiation response in assay [15] was -5.73% (inactive).
